Screen size: about 2,100 compounds; about 770 (37%) were called active. Some of the results follow. Unmarked numbers belong to inactive results.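 How the source made its calls: active means by-eye trace score of 1 for enhancers or -1 for inhibitors, so actives lie on both sides (some results past the limit were not filed as active); inactive means score 0, or 3 fluorescent, or 4 baseline rise.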

The target in the assay is G protein-activated inward rectifier potassium channel 2 (Homo sapiens) + G protein-activated inward rectifier potassium channel 1 (Homo sapiens) (UniProt P48051+P48549). The assay can be described thus: GIRK1/2 thallium flux modulators, retest, confirmation, cell-based, HEK293 rmGlu8/hGIRK1/2, FluoZin-2 (AID 623911). The settings on record: HEK293 rmGlu8/hGIRK1/2, thallium flux FluoZin-2; actives lie on both sides; glutamate co-added at its EC20 level.
G protein-activated inward rectifier potassium channel 2 (Homo sapiens) + G protein-activated inward rectifier potassium channel 1 (Homo sapiens), sequence (P48051 whole entry, looked up): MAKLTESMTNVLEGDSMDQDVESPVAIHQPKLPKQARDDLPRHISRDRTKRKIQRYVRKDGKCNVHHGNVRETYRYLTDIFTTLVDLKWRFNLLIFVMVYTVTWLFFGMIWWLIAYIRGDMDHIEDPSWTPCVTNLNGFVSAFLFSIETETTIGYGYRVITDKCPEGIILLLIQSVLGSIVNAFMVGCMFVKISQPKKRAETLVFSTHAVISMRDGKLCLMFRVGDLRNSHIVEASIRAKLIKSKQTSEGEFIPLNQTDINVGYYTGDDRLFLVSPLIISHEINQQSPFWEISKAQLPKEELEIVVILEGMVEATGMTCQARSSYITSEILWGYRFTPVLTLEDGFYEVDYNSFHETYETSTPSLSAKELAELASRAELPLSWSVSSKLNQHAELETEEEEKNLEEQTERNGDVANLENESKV
G protein-activated inward rectifier potassium channel 2 (Homo sapiens) + G protein-activated inward rectifier potassium channel 1 (Homo sapiens), sequence (P48549 whole entry, looked up): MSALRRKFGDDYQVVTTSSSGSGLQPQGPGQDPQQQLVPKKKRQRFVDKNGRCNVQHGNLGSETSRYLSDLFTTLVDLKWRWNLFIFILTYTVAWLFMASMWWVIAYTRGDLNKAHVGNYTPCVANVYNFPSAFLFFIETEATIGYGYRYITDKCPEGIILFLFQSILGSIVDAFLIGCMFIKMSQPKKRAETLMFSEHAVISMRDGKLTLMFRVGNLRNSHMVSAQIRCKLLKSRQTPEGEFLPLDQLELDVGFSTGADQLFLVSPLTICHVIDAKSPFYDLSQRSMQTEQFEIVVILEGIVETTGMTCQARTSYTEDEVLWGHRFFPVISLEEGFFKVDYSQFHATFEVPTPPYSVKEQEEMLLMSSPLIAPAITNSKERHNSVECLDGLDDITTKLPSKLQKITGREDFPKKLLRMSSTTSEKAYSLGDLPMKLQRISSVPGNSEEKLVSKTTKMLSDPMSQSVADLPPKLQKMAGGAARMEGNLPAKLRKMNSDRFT
On to `O=C(CC(=O)Nc1ccccn1)Nc1ccccn1`, for which the manual score is 0.

Take `CC12CC3CC(C)(C1)CC(C(=O)NC(=S)N1CCCCC1)(C3)C2`: the manual score was 1 (active).

Turning to `COc1ccc(CNCCC(c2ccc(F)cc2)c2ccc(OC)cc2)cc1` (stereo not given), the manual score was -1 (active).

`O=C1C2C3C=CC(C3)C2C(=O)N1/N=C/c1cn(Cc2ccccc2)c2ccccc12` (stereo not given): the manual score is 0.

As to `CCCCn1c(SC(C)C(N)=O)nc2cc(C(=O)OC)ccc2c1=O` (stereo not given), the manual score is 0.

Consider `COc1ccc(C(=O)NC(=S)N2CCC(C)CC2)cc1`, for which the manual score is 1 (active).

As for `O=C(Nc1ccc2[nH]c(=S)sc2c1)c1ccccc1`, the manual score was 1 (active).

With `Cc1nnc(NC(=O)CCSc2ccccc2)s1`, the manual score is 0.

`Cc1ccc(C)c(NC(=S)c2nc3ccccc3s2)c1`: the manual score was 0.

Consider `CC(C)C(=O)Nc1nnn(C)n1`, for which the manual score is 0.

`Cc1cccc(NC(=S)NNC(=O)c2csc3c2CCC(C)C3)c1` (stereo not given): the manual score was 1 (active).

For `CCC1(C)CC(c2csc(N)n2)CCO1` (stereo not given), the manual score is 0.

Consider `Cc1ccc(-c2nnn(CC(=O)N3CCCCC3)n2)c(-n2cnnn2)c1`, for which the manual score was 0.

Take `CC(C)Sc1nc2c(c(=O)[nH]1)C(c1cccs1)C1=C(CC(C)(C)CC1=O)N2` (stereo not given): the manual score was -1 (active).

For the compound `Cc1ccccc1Cn1c(=N)n(CC(O)c2ccco2)c2ccccc21` (stereo not given), the manual score is -1 (active).

For the compound `C/C(=N\NC(=O)c1cccc(F)c1)c1ccc(Br)s1`, the manual score was 1 (active).

As for `CC(=O)c1ccc(N2CCCC2)c(F)c1`, the manual score was 0.

As for `Cc1nnc(NC(=O)c2ccco2)s1`, the manual score was 0.

Turning to `c1ccc2c(Nc3nnc(-c4ccncc4)s3)cccc2c1`, the manual score is 0.

On to `CC(C)(C)NC(=O)C(=O)NNC(=O)COc1ccc(Br)cc1`, for which the manual score is 1 (active).

Consider `O=C1Nc2ccccc2C12OCC1(CO2)COC2(OC1)C(=O)Nc1ccccc12` (stereo not given), for which the manual score is 0.

On to `O=C1CN(C(=O)CSc2nc3ccccc3c(=O)n2Cc2ccc(F)cc2)c2ccccc2N1`, for which the manual score is 0.5.

As for `CCOC(=O)N1CCC(NC(=O)c2cnn3c2NC(c2ccco2)CC3C(F)(F)F)CC1` (stereo not given), the manual score is 0.

On to `C(/C=C/C=C/Nc1ccccc1)=Nc1ccccc1`, for which the manual score is 3.

Turning to `Cc1ccc(C)n1-c1ccc(-c2nnco2)cc1`, the manual score was 0.

On to `CC(/C=C\c1cccnc1)=C/C(=O)O`, for which the manual score was 0.

As for `CC(C)CC(=O)NC(=S)Nc1nc(-c2cccc3ccccc23)cs1`, the manual score is 0.

Consider `CC1Cc2nc(SCC(=O)Nc3nc4ccccc4s3)n(C)c(=O)c2S1` (stereo not given), for which the manual score is -0.5.

For `Cc1ccc(C(=O)c2ccc(N3CCOCC3)c(F)c2)cc1`, the manual score was 0.

On to `CC(C)NC(=S)N/N=C/c1cc(Br)ccc1O`, for which the manual score was 0.

On to `S=c1[nH]cnc2scc(-c3ccccc3)c12`, for which the manual score is 1 (active).

With `CCC(CC)c1nnc(NC(=O)C2COc3ccccc3O2)s1` (stereo not given), the manual score was 0.

As for `CN1CCN(S(=O)(=O)c2cccc(S(=O)(=O)c3cccc(S(=O)(=O)N4CCN(C)CC4)c3)c2)CC1`, the manual score was 0.

As to `Cc1cccc(OCC(O)CN2C(C)(C)CC(O)CC2(C)C)c1` (stereo not given), the manual score is 0.

With `COc1ccc(-c2c3c([nH]c(=S)c2C#N)CCC3)cc1`, the manual score is 0.

As for `CCCCN(CCCC)S(=O)(=O)c1ccc(NC(=O)c2ccc([N+](=O)[O-])cc2Cl)cc1`, the manual score is 0.

Take `CC12CC3(C)CC(C)(C1)CC(C(=O)NC(=S)N1CCOCC1)(C2)C3`: the manual score was 1 (active).

As for `Cc1ccc(S(=O)(=O)c2c(C)cc(C)nc2Cl)c(C)c1`, the manual score was 0.

Take `COc1ccc(/C=N/n2c(SC)nnc2-c2ccccc2)c(OC)c1OC`: the manual score was -1 (active).

For `Cc1ccc(NC(=O)CSc2nccn2C)cc1S(=O)(=O)N1CCOCC1`, the manual score is 0.

On to `O=C1N=C(c2ccccc2)S/C1=C\c1cccs1`, for which the manual score was 0.

For the compound `CCn1nc(C(=O)OCC(=O)c2c[nH]c3ccccc23)c2ccccc2c1=O`, the manual score is 0.

For the compound `CCC(c1nnnn1Cc1ccc(OC)cc1)N(CCCO)Cc1cc2cc3c(cc2[nH]c1=O)OCO3` (stereo not given), the manual score was 0.

For `CCCn1c(SC(C(=O)Nc2cc(C)ccc2OC)c2ccccc2)nc2ccccc2c1=O` (stereo not given), the manual score was 0.

With `Cc1ccc2cccc(S(=O)(=O)N3CCN(c4ccccc4F)CC3)c2n1`, the manual score is -1 (active).

For the compound `O=C1CC(N2CCN(c3nc4ccccc4s3)CC2)C(=O)N1c1ccc(F)cc1` (stereo not given), the manual score was 0.

Turning to `Cc1ccc(-n2ncc3c(SCc4ccccc4)ncnc32)cc1`, the manual score was 1 (active).

Take `CC(C)(C)C(=O)Nc1nc2c(s1)COc1ccccc1-2`: the manual score is -0.5.

Consider `O=S(=O)(Nc1nc(-c2sccc2Cl)cs1)c1cc(Cl)ccc1Cl`, for which the manual score was 0.

Regarding `CN(C)Cc1cc(C(C)(C)C)c(O)c(C(C)(C)C)c1`, the manual score was -1 (active).

Regarding `Cc1ccc(-n2[nH]c(C)c(/C=N/c3ccccn3)c2=O)cc1`, the manual score was 0.

Consider `Cc1ccc(CSc2nc3ccncc3[nH]2)cc1`, for which the manual score is 0.

On to `COc1cc(NC(=O)Cc2cccs2)cc(OC)c1`, for which the manual score was 1 (active).

As for `CSc1cccc(NC(=O)CN(c2ccc(C)cc2C)S(C)(=O)=O)c1`, the manual score is 1 (active).

As for `Nc1nnc(C(=O)c2ccccc2N)s1`, the manual score is 0.

Regarding `S=c1[nH]nc(-c2cc3c(s2)-c2ccccc2CC3)o1`, the manual score was 1 (active).

With `Oc1ccccc1CNc1ccc(Br)cn1`, the manual score is 0.

Regarding `COC(=O)Cn1c(CN2CCc3ccccc3C2)nc2c1c(=O)n(C)c(=O)n2C`, the manual score was 0.

As to `CCOC(=O)N/N=C/c1c(C)nn(-c2ccccc2Cl)c1Cl`, the manual score is 0.

As to `CCN(CC)C(=O)CSc1ncnc2sc(-c3ccccc3)cc12`, the manual score was 0.

Consider `CCCOC(=S)NC(=O)c1sc2ccccc2c1Cl`, for which the manual score is 1 (active).

Regarding `CN(C)C(=O)CSc1cccc2cccnc12`, the manual score was 0.

As for `S=c1[nH]c2cc(Cl)ccc2s1`, the manual score was 1 (active).

In the case of `N#Cc1ccsc1NC(=O)CN1CCN(c2ccc(O)cc2)CC1`, the manual score is 0.

For `COc1ccc(Cn2nnnc2C(c2ccc(F)cc2)N2CCN(C3CCCC3)CC2)cc1` (stereo not given), the manual score was -1 (active).

On to `S=C(NN=C1C2CC3CC(C2)CC1C3)Nc1ccccc1`, for which the manual score is 0.

As for `CCOC(=O)Cc1csc(NC(=O)Nc2ccccc2)n1`, the manual score is 1 (active).

Consider `COc1cccc(NC(=O)CSc2nc(N)cc(N)n2)c1`, for which the manual score was 0.

On to `c1cn(CC2(Cn3ccnc3)COC2)cn1`, for which the manual score is 0.

For the compound `O=C(Nc1nc(=O)c2ccccc2s1)c1ccc(F)cc1`, the manual score is 1 (active).

For the compound `C=CCn1c(=S)[nH]c2sc3c(c2c1=O)CCC3`, the manual score is 1 (active).

For `COc1ccc(OC)c(Nc2cc(-c3ccccc3)nc(N)n2)c1`, the manual score was -0.5.

Turning to `COC(=O)C1=C(C)NC(=O)/C1=C\c1ccco1`, the manual score was 0.

Regarding `CC(C)CC(=O)Nc1cccc2c1C(=O)N(c1ccccc1)C2=O`, the manual score is -0.5.

Consider `COC(=O)CSc1nc2ncccc2[nH]1`, for which the manual score is 0.

Regarding `CCCCN(CCCC)c1nc2ccccc2nc1C(C#N)C(=O)NCCCOC` (stereo not given), the manual score is 3.

On to `CCCn1nnnc1NC(=O)c1ccc2ccccc2c1`, for which the manual score is 1 (active).

As for `CCC1CCCCN1C(=O)c1cc2cc(Br)ccc2oc1=O` (stereo not given), the manual score was 0.

On to `Cc1cccc(C(=O)CC(=O)c2cc(Cl)ccc2O)c1`, for which the manual score was 0.5.

Regarding `COc1ccc(CN(CCC#N)C(=S)NC(=O)c2ccccc2)cc1`, the manual score is 1 (active).

For the compound `CC(C)COn1c(=S)[nH]c2ccccc2c1=O`, the manual score is 1 (active).

As for `Cc1ccc(N2CC(C(=O)Oc3cccc(N4C(=O)CCC4=O)c3)CC2=O)cc1` (stereo not given), the manual score is 0.

For `O=c1c2cccnc2[nH]c(=S)n1CCCN1CCN(c2ccc(F)cc2)CC1`, the manual score is 0.

For `CC(C)NS(=O)(=O)c1ccc(OCC(=O)Nc2ccc3c(c2)OCO3)c(Cl)c1`, the manual score was 0.

`N=C1/C(=C/c2cccs2)C(=O)N=C2SN=C(SCc3ccccc3)N12`: the manual score was 1 (active).

Consider `Cc1ccc(C)c2[nH]c(=O)c(CN(CCN3CCCC3)C(=O)Nc3ccc(F)cc3)cc12`, for which the manual score was -1 (active).

As for `COc1cccc(/C=N/n2c(-c3cccs3)n[nH]c2=S)c1`, the manual score is 1 (active).

For the compound `CCOc1ccc(OCCSc2nc3ccccc3[nH]2)cc1`, the manual score was 1 (active).

In the case of `COc1cccc(N2CCN(c3c4c(nc5ncnn35)CCC4)CC2)c1`, the manual score is 0.

As for `CC(=O)c1c(N2CCCC2)[nH]c(-c2ccccc2)nc1=S`, the manual score was 1 (active).

Take `O=C(c1ccco1)N1CCN(c2ncnc3scc(-c4cccs4)c23)CC1`: the manual score is -1 (active).

In the case of `O=C(c1ccco1)N1CCN(C(=O)c2cnn3c2NC(c2cccs2)CC3C(F)(F)F)CC1` (stereo not given), the manual score was 0.

As to `CC(C)Sc1oc(-c2ccco2)nc1S(=O)(=O)c1ccccc1`, the manual score is -1 (active).

In the case of `Cc1nc2ccccn2c1-c1csc(NCc2ccco2)n1`, the manual score is -1 (active).

Consider `Cc1ccccc1OCC(=O)N/N=C/c1cccn1C`, for which the manual score is 1 (active).

In the case of `C=CCn1c(=S)[nH]c2ccc(Br)cc2c1=O`, the manual score is 1 (active).

In the case of `CC1(C)CC(=O)c2c(noc2-c2ccccc2)C1`, the manual score was 0.

Regarding `COC(=O)c1ccc(C)c(NC(=O)CN2C(=O)c3ccccc3S2(=O)=O)c1`, the manual score was 0.

For the compound `Cc1cc(C(=O)CSc2nnc(-c3ccncc3)n2-c2ccccc2)c(C)n1C`, the manual score was 0.

With `CCn1c(-c2cc3ccccc3cc2O)n[nH]c1=S`, the manual score was 0.

Regarding `CCN(Cc1ccccc1)C(c1ccccn1)c1nnnn1C1CCCCC1` (stereo not given), the manual score was -1 (active).

As to `NC(=O)c1noc(C(=O)N(CC(=O)NC2CCCC2)Cc2ccc3c(c2)OCO3)c1N`, the manual score was 0.

For `S=C(Nc1cccc(Br)c1)c1ccccc1`, the manual score is 0.

Regarding `O=c1c2cc(N3CCOCC3)ccc2[nH]c(=S)n1Cc1ccc(Cl)cc1`, the manual score was 0.

For `CCOC(=O)C1CCN(C(=O)NC23CC4CC(CC(C4)C2)C3)CC1`, the manual score was 0.

Values taken from PubChem BioAssay AID623911 (Vanderbilt High Throughput Screening Facility, 2012).
